# Bioassay records deposited in PubChem BioAssay by National Center for Advancing Translational Sciences (NCATS).
# D1 ag – human D1 receptor agonism; P21728; HEK293 T-REx D1 cells, calcium flux, agonist mode; 1% of 360,000 active; activation, % at 2 µM; AID 504660; in the data active means activation above about 30%
#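 Agonism was scored from calcium flux recorded over 180 s (1 read/s) after pintool compound addition, following a 10-cycle baseline. Cells were inducible force-coupled HEK293 TREx D1, plated overnight at 30 C and loaded with no-wash calcium dye.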
# GALK inhibitor – galactokinase (human) inhibition | Purified GALK, Kinase-Glo residual ATP luminescence | 0.007% of 270,000 active | AID 1868 | P51570 | Potency, µM (series often up to 57.5 µM), hits mostly inhibitors
#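 Human GALK (5 nM) with 35 uM ATP and 100 uM galactose in 20 mM HEPES pH 8.0, 5 mM MgCl2, 60 mM NaCl, 1 mM DTT, 0.01% BSA. After 1 h at room temperature, leftover ATP was read by Kinase-Glo Plus luminescence.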
# USP2a inh – blocks human ubiquitin-specific protease USP2a. AID 463254. USP2 core, Ub-CHOP2 coupled fluorogenic reporter, 485/531. 0.01% of 330,000 active. Potency, µM (top dose mostly 38.3 µM), actives largely listed as inhibitors
#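 Deubiquitinase activity read as fluorescence (485/531 nm) after Ub-CHOP2 cleavage activates the enterokinase reporter on its substrate; USP2 core 10nM, Ub-CHOP2 and substrate 25nM each, 30min compound preincubation then 60min RT; data normalized to NEM, curves fitted.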
# D1 antagonist – human D1 dopamine receptor antagonism; HEK293 TREx D1 cells, calcium flux, dopamine EC80; active compounds read low; activity change, negative = inhibition, % at 10 µM; 3.2% of 360,000 active; in the data active means activity change below about -30%
#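 Calcium flux readout: force-coupled, inducible Hek293 Trex D1 line, cells induced overnight at 30 C with tetracycline, dye-loaded 30–90 min at RT. Antagonism scored against EC80 dopamine challenge given 180 s after compound.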
# D1 PAM – enhances dopamine response at the human D1 receptor; AID 504651; HEK293 TREx D1 cells, calcium flux, dopamine EC20 potentiation; P21728; potentiation, % at 10 µM; 0.036% of 360,000 active; in the data active means potentiation above about 30%
# Eya2 phos inh – blocks the phosphatase activity of human Eya2; O00167; recombinant Eya2, OMFP fluorescence dephosphorylation (OMFP is methylfluorescein phosphate); Potency, µM (titrated, usually from 76.9 µM), usual class: inhibitors; 0.006% of 330,000 active
# Target sequence (O00167 whole entry, looked up): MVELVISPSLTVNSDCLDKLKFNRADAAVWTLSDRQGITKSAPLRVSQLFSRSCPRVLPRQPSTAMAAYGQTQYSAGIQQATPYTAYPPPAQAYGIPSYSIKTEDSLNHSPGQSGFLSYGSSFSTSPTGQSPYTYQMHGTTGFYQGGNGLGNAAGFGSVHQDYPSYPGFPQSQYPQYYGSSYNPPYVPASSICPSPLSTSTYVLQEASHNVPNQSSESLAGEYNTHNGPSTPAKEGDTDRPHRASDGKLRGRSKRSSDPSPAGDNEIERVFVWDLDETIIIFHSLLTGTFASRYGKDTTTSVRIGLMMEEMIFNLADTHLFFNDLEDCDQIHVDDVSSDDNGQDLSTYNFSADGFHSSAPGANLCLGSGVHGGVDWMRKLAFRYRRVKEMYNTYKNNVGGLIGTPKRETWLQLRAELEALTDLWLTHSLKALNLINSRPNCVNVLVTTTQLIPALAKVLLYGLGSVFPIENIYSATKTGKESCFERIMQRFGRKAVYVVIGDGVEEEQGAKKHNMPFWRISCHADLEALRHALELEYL
#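 Eya2 protein (added as 0.2 uM solution) was preincubated with compound for 10 min at ambient temperature in 50 mM HEPES pH 7.5, 50 mM NaCl, 5 uM MgCl2, 0.05% BSA, 1 mM DTT. OMFP (added at 50 uM) then reacted 10 min; fluorescence read at 485/525 nm.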
# Hits are given with their value; n = inactive; x = not tested or not shown; ! = not confirmed by another sample. This is a sample that favours compounds with a hit; in the whole collection about 3.9% have one here. Unless noted, the call rests on the fitted dose curve; in most records, active means well fitted inhibition curve with a large enough effect; inconclusive means small, poorly fitted or top-dose-only effect, or effect the other way; inactive means flat fitted curve, though single readings scatter.
SMILES,D1 ag,GALK inhibitor,USP2a inh,D1 antagonist,D1 PAM,Eya2 phos inh
COc1ccc(C(=O)N(Cc2ccco2)Cc2cccs2)cc1,n,x,x,n,n,x
CCOc1ccc(NC(=O)Cn2cc(C(=O)c3ccc(F)cc3)c(=O)c3cc4c(cc32)OCCO4)cc1,n,x,x,n,n,x
COC(=O)c1[nH]c2ccc(C)cc2c1NC(=O)c1ccccc1[N+](=O)[O-],n,n,n,-36,n,n
O=C(Nc1cccc(-n2cnnn2)c1)c1ccco1,n,n,n,-57.0,n,n
O=C(NCc1ccco1)c1ccccc1-c1nc(-c2ccc(F)cc2)no1,n,n,n,-45,n,n
CCc1ccc(-n2c(=O)c3c4c(sc3n(CC(=O)NCCCOC)c2=O)CCCC4)cc1,n,x,x,n,n,x
COc1cc(C(C)=O)ccc1OCC(O)CN1CCN(S(=O)(=O)c2ccccc2)CC1 (stereo not drawn),n,n,n,-31,n,n
CCN(c1ccccc1)C(CNS(=O)(=O)c1ccccc1)c1ccccc1 (stereo not drawn),n,x,x,n,n,x
Cc1cccc(Nc2nc3ccccc3s2)c1C,30,n,n,n,n,n
COc1ccccc1C(=O)NCC1(N2CCN(C)CC2)CCCCC1,n,x,x,n,n,x
CC1CCCCC1NS(=O)(=O)c1ccc(S(=O)(=O)N2CCN(CCC#N)CC2)cc1 (stereo not drawn),n,n,n,-35,n,n
COc1ccccc1NC(=O)C1=C(C)Nc2nc(SCc3ccccc3F)nn2C1c1cccs1 (stereo not drawn),n,x,x,n,n,x
COc1ccc(/C=C/C(=O)N2CCCc3ccccc32)cc1,n,n,n,-31.6,n,n
CCOc1cc(/C=N/n2c(COc3ccccc3)n[nH]c2=S)ccc1O,102,n,n,n,n,n
Cc1cccc(N2CCN(C(=O)/C=C/c3cccs3)CC2)c1C,n,n,n,-41.5,n,n
Cc1ccc(Cl)cc1NC(=O)CCCn1c(=O)c2cccn2c2ccccc21,n,x,x,n,n,x
CC(Oc1ccc(Cl)cc1Cl)C(=O)NNC(=O)C(=O)N1CCCCC1 (stereo not drawn),n,n,n,-85.7,n,n
Cc1ccc(CNC(=O)c2cc(=O)c3ccccc3o2)cc1,n,n,n,-35.4,x,n
O=S(=O)(NCCNc1nccc(C(F)(F)F)n1)c1ccccc1,n,n,n,n,n,n
CCN(Cc1ccccc1)C(=O)C1CCN(S(=O)(=O)c2ccc3c(c2)CCCN3C(C)=O)CC1,n,x,x,n,n,x
C=C(C)Cn1c(SCC(=O)N/N=C/c2cccc(O)c2)nc2ccccc2c1=O,n,x,n,-34.8,n,n
O=C(OCCOc1cccc(Cl)c1)C1CCN(S(=O)(=O)c2ccccc2)CC1,30,n,n,n,n,n
CC1=NNC(=O)/C1=C\c1cn(-c2ccccc2)nc1-c1cccs1,n,n,n,-40,n,n
CCC1CN(C(=O)N2CCC(C(=O)NCc3cc(OC)ccc3OC)CC2)c2ccccc2O1 (stereo not drawn),n,x,x,n,n,x
Cc1ccccc1OCC(=O)OCC(=O)c1ccc(OCc2ccccc2)cc1,55,n,n,n,n,n
SMILES,D1 ag,GALK inhibitor,USP2a inh,D1 antagonist,D1 PAM,Eya2 phos inh
CNc1oc(/C=C/c2cc(OC)c(OC)c(OC)c2)nc1C#N,n,x,x,n,n,x
N#Cc1c(NC(=O)c2ccccc2)sc2c1CCCCC2,n,n,n,n,n,n
O=C(NCC1COc2ccccc2O1)c1ccc(Cl)cc1 (stereo not drawn),n,n,n,n,n,n
COc1cc(Cl)c(C)cc1Nc1nc2ccccc2nc1NS(=O)(=O)c1ccccc1,n,x,x,n,n,x
Cc1ccc(C2=CC(=O)C[C@H](c3ccc4c(c3)OCO4)C2)cc1,n,x,n,x,n,n
CCCCc1cc(=O)oc2cc(C)cc(O)c12,n,n,n,-34.7,n,n
COC(=O)c1sc(NC(=S)NC(=O)c2ccc(F)cc2)nc1C,n,n,n,n,n,n
Cc1nc(-c2ccccc2)nc2sc(C(=O)c3ccc(F)cc3)c(N)c12,34.1,n,n,n,n,n
CCOC(=O)C1CCCN(S(=O)(=O)c2ccc3c(c2)N(C)C(=O)CC(=O)N3C)C1 (stereo not drawn),n,n,n,-45!,n,n
COc1ccc(OC)c(/C=C2\SC(=S)N(Cc3cccnc3)C2=O)c1,47.6,n,n,n,n,n
CC(C)N1CCc2c(sc(NC(=O)c3nc4ccccc4s3)c2C(N)=O)C1,n,n,n,n,n,n
CCN(CC)C(=O)Cn1c(=O)cc(C)c2c(C)nn(-c3cccc(Cl)c3C)c21,n,x,x,n,n,x
COc1cc(CCC(=O)OCC(=O)N2CC(=O)Nc3ccccc32)cc(OC)c1OC,x,x,n,x,x,n
CCOc1ccc(C(=O)NC(C)CCc2ccccc2)cc1 (stereo not drawn),n,x,n,n,n,n
CC1(C)CC(=O)C2=C(C1)Nc1ccccc1N=C2,38.7,n,n,n,n,n
CCCC(=O)Nc1ccc(Cl)c(NC(=S)NC(=O)C(C)C)c1,n,n,n,-37,n,n
COc1ccc(Cl)cc1NC(=O)NC1CCCCC1,n,n,n,n,n,n
Cc1c(C(=O)N2CCOCC2)c(S(=O)(=O)Nc2cccc(C#N)c2)c(C)n1C,n,n,n,-49,n,n
CC1CCN(C(=O)COC(=O)c2ccc3ccccc3n2)CC1,x,x,n,x,x,n
O=C1CCCN1CCCNc1ncnc2c1cnn2-c1ccc(Cl)cc1,n,n,n,n,n,n
Cc1cc(C)cc(NC(=O)CSc2nncn3c2cc2occc23)c1,n,x,x,n,n,x
CCN(CC)C(=O)CSc1nc(-c2ccc(C)cc2)nc2c1Cc1c(CO)cnc(C)c1O2,n,x,x,n,n,x
COc1ccc2c(c1)C(=O)c1ccccc1CO2,n,n,n,n,n,n
Clc1cccc(CSc2ccc(-c3cccs3)nn2)c1,44.8,x,x,n,n,x
Nc1c(C(=O)Nc2cccc(F)c2)sc2nc(-c3cccs3)ccc12,33,x,x,n,n,x
CCCCOc1ccc(C(=O)NCC(c2ccc(Cl)cc2)N2CCOCC2)cc1 (stereo not drawn),n,x,x,n,n,x
COC(=O)c1sc(NC(=S)NC(=O)c2ccccc2C)nc1C,92,n,n,n,n,n
COc1ccc(NS(=O)(=O)c2ccc(N3CCCC3)c(NC(=S)Nc3cccc(C)c3C)c2)cc1,n,n,n,n,n,n
O=S(=O)(c1ccc2c(c1)OCCO2)N1CCN(c2ncnc3sccc23)CC1,n,n,n,-32,n,n
